Here are results for 40 compounds from PubChem BioAssay (Tox21).

Results filed as inconclusive are left out. Active and inactive are the calls of the source. The call rests on the fitted dose curve; in most records, active means well fitted cell-killing curve with a large enough effect in the repeat runs; inconclusive means weak or mixed curves; inactive means flat fitted curve, though single readings scatter.
On the % scale 0 is the no-effect control and ±100 the full control effect.

This assay in a line: qHTS assay to identify small molecule antagonists of the estrogen related receptor (ERR) signaling pathway from Tox21 library - cell viability counter screen (AID 1224834). Further: nearly all actives have a fitted effect of over 30% in size. The note with it: ERR reporter cells viability, CellTiter-Fluor, 17.5 h; series mostly up to 92.4 µM; viability change, negative = cytotoxic: at the top concentration. The text has this: National Center for Advancing Translational Sciences [NCATS]
NIH Chemical Genomics Center [NCGC]
U.S. Environmental Protection Agency [EPA]
National Institutes of Environmental Health Sciences [NIEHS]
National Toxicology Program [NTP]
U.S. Food and Drug Administration [FDA]
Estrogen related receptors (ERRs), the first orphan nuclear receptors discovered, play an important role in the control of cellular energy metabolism. ERRs are required for high-energy production in response to the environmental challenges. ERR-alpha was also identified as an adverse marker for breast cancer progression; ERR-alpha-positive tumors have a poor prognosis. To screen and to identify environmental compounds that perturb the ERR signaling pathways could provide valuable information for potential therapeutic or preventive measures in the treatment of metabolic disease. To differentiate true ERR antagonists or agonist from cytotoxic substances, the assay is multiplexed with cell viability assay.
Tox21 Assay Protocol Summary:
The ERR cells were dispensed at 2,000 cells/5 ul/well in 1536-well white plates using a Multidrop dispenser. After the assay plates were incubated at a 37 C/5% CO2 incubator for 6 hours, 23 nL of compounds dissolved in DMSO, positive and negative controls or DMSO only was transferred to the assay plate by a pin tool. The plates were incubated at 37 C for 17.5 hours. 1 ul/well of CellTiter-Fluor reagent was added into the assay plates using a Flying Reagent Dispenser. After 30-minute incubation at 37 C/5% CO2, the fluorescence intensity in the plates was measured using a ViewLux plate reader.
On the technique in general: Quantitative high-throughput screening tests each substance at several concentrations.
Turning to `COc1ccccc1OCC(O)CN1CCN(CC(=O)Nc2c(C)cccc2C)CC1` (stereo not given), the “viability change, negative = cytotoxic” value is -4.52% [at 42.5 µM] (inactive). On the same count and under the same terms, then `CN1CCC(=C2c3ccccc3CC(=O)c3sccc32)CC1`, with -0.0143% [at 42.5 µM] (inactive).

Turning to `Cc1sccc1Br`, the “viability change, negative = cytotoxic” value was 2.09% [at 42.5 µM] (inactive). The same measure, in the same setting: then `CS(=O)(=O)O`, with 0.0834% (inactive); and `C=C[Si](OC(=C)C)(OC(=C)C)OC(=C)C`, with 0.0638% (inactive); and `C=CCOCC(CC)(CO)COCC=C`, with 7.23% (inactive). Regarding `CCS(=O)(=O)c1ccc(OC)c(C(=O)OC)c1`, the “viability change, negative = cytotoxic” value is 2.54% [at 42.5 µM] (inactive).

For `CN(C)CCCNCCCN(C)C`, the “viability change, negative = cytotoxic” value is -0.787% (inactive). On the same count and under the same terms, then `CCN(Cc1ccncc1)C(=O)C(CO)c1ccccc1` (stereo not given), with 0.652% [at 42.5 µM] (inactive); and `OCCOc1ccc(OCCO)cc1`, with 0.186% (inactive); and `N=C(N)c1ccc2cc(OC(=O)c3ccc(N=C(N)N)cc3)ccc2c1`, with 6.63% [at 42.5 µM] (inactive). On the same count and under the same terms, in the case of `Nc1c2c(nc3ccccc13)CCCC2O` (stereo not given) it was -5.77% [at 42.5 µM] (inactive); in that of `Cc1ccc(Cl)cc1Cl`, 1.67% (inactive).

`Cn1c(N)c(N=O)c(=O)n(C)c1=O`: the “viability change, negative = cytotoxic” value was -1.21% (inactive). Still for that read-out and setting: then `N=C(N)c1ccc(OCCCOc2ccc(C(=N)N)cc2)cc1`, with 5.15% [at 42.5 µM] (inactive). On the same count and under the same terms, in the case of `CCOC(=O)C(=O)OCC` it was 0.862% (inactive); in that of `NCCCNCCSP(=O)(O)O`, 2.57% [at 8.39 µM] (inactive). Same read-out and setting: then `CC(C)OC(=O)c1ccccc1`, with 0.621% (inactive); and `CCCCCCCCCCCC`, with -4.73% (inactive). `CC(C)NCC(O)c1ccc(NS(C)(=O)=O)cc1` (stereo not given): the “viability change, negative = cytotoxic” value was -3.02% (inactive). For the compound `C[N+](C)(C)CC(O)CC(=O)[O-]` (stereo not given), the “viability change, negative = cytotoxic” value is 3.29% [at 42.5 µM] (inactive). For the compound `C=CCS(=O)(=O)O`, the “viability change, negative = cytotoxic” value was 1.72% (inactive). Same read-out and setting: in the case of `O=C(CCCN1CCN(c2ccccn2)CC1)c1ccc(F)cc1` it was 4.46% [at 42.5 µM] (inactive); in that of `FC(F)OC(Cl)C(F)(F)F` (stereo not given), -0.0067% (inactive). The same measure, in the same setting: in the case of `Nc1cc(=O)[nH]c(N)n1` it was 2.37% [at 42.5 µM] (inactive). Still for that read-out and setting: then `CCN(CC)CCOCCOC(=O)C1(c2ccccc2)CCCC1`, with -8.81% [at 42.5 µM] (inactive); and `NC(=O)c1ccc(N)cc1`, with 5.54% (inactive). As to `CCOC(=O)c1c(C)n(C)c2ccc(O)cc12`, the “viability change, negative = cytotoxic” value was 2.6% [at 42.5 µM] (inactive). Turning to `C=COCC1CCC(CO)CC1` (stereo not given), the “viability change, negative = cytotoxic” value is 0.781% (inactive). Regarding `CC(=O)OC/C=C(\C)CC/C=C(\C)CCC=C(C)C`, the Potency entry was “inactive”. On to `O=C1CC2CC1C1CCCC21` (stereo not given), for which the “viability change, negative = cytotoxic” value was -1.45% (inactive). Consider `CCOC(=O)c1cccc(N)c1`, for which the “viability change, negative = cytotoxic” value is -5.04% [at 42.5 µM] (inactive). For the compound `COC(=O)CCSCCC(=O)OC`, the “viability change, negative = cytotoxic” value was 4.01% (inactive).

For `c1ccc([C@H]2CN3CCSC3=N2)cc1`, the “viability change, negative = cytotoxic” value is -2.7% [at 42.5 µM] (inactive). Same read-out and setting: in the case of `CCOC(=O)[C@H](CCc1ccccc1)N[C@@H](C)C(=O)N1[C@H](C(=O)O)C[C@@H]2CCC[C@@H]21` it was -0.206% [at 42.5 µM] (inactive).

In the case of `C[C@H]1C[C@@H](O)CC(C)(C)C1`, the “viability change, negative = cytotoxic” value is 1.25% (inactive). Same read-out and setting: then `CC(C)(C)NCCNC(C)(C)C`, with 4% (inactive); and `CCCCC/C=C\CCC=O`, with -0.305% (inactive). Regarding `CCCCCSCCCCC`, the “viability change, negative = cytotoxic” value is 7.55% (inactive). For `OC[C@]1(O)OC[C@@H](O)[C@H](O)[C@@H]1O`, the Potency result is “inactive”.
